Records with an inconclusive call do not appear. Activity calls are given as the source filed them. Calls come from the whole dose curve; as a rule, active = well fitted inhibition curve with a large enough effect; inconclusive = small, poorly fitted or top-dose-only effect; inactive = no such curve, though single readings can be large or run the other way.

This test concerns zebrafish Abcb4 (ABCB1 homolog). Kind of test: qHTS for characterization and localization of zebrafish homologs of the human ABCB1 multidrug transporter: ABCB4 transfected cells. The settings on record: CellTiter-Glo viability luminescence, 72 h; series mostly up to 46.1 µM; activity change, negative = inhibition: at the top concentration. The method, boiled down:
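Empty-vector, P-gp-overexpressing MDR-19 and zebrafish abcb4- or abcb5-transfected cells were exposed to ~90 P-gp substrates at varying concentrations for 72 h at 37C. Viability was read by CellTiter-Glo luminescence; cytotoxic meant inhibitory curve class, >50% maximal response and AC50 < 10 uM.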
A general note: In qHTS, concentration-response curves come from the screen itself.
For the molecule `O=C(NC1CCNCC1)c1[nH]ncc1NC(=O)c1c(Cl)cccc1Cl`, the “activity change, negative = inhibition” value is 0% (inactive). On the same count and under the same terms, in the case of `CCc1c(O)cc(O)c(C(=O)c2ccc(OCCN3CCOCC3)c(OC)c2)c1CC(=O)N(CCOC)CCOC` it was -0.0218% (inactive). As to `Cc1cc(N)c2ccccc2[n+]1CCCCCCCCCC[n+]1c(C)cc(N)c2ccccc21`, the “activity change, negative = inhibition” value is 3.65% (inactive). Same read-out and setting: in the case of `CC(C)CC(=O)Nc1n[nH]c2c1CN(C(=O)C1CCN(C)CC1)C2(C)C` it was 4.88% (inactive). Consider `CC(C)C[C@H](NC(=O)[C@@H](NC(=O)c1cccc(-c2ccccc2)n1)[C@@H](C)O)B(O)O`, for which the Potency was 0.662 µM (active). Consider `Cc1[nH]c2ccccc2c1CCNCc1ccc(/C=C/C(=O)NO)cc1`, for which the Potency is 2.96 µM (active).

`Cc1ccc(-c2ncn(-c3ccc(Nc4nccc(-c5cccc(N6CCOCC6)c5)n4)cc3)n2)cn1`: the Potency was 4.18 µM (active). Take `C[C@@]12O[C@@H](C[C@]1(O)CO)n1c3ccccc3c3c4c(c5c6ccccc6n2c5c31)CNC4=O`: the Potency was 5.26 µM (active). On the same count and under the same terms, in the case of `CC(C)C[C@H](NC(=O)[C@H](CCc1ccccc1)NC(=O)CN1CCOCC1)C(=O)N[C@@H](Cc1ccccc1)C(=O)N[C@@H](CC(C)C)C(=O)[C@@]1(C)CO1` it was 2.35 µM (active). Take `CC(C)(C)c1cnc(CSc2cnc(NC(=O)C3CCNCC3)s2)o1`: the Potency was 38.2 µM (active). In the case of `COC[C@H](NC(=O)c1cnc(C)s1)C(=O)N[C@@H](COC)C(=O)N[C@@H](Cc1ccccc1)C(=O)[C@@]1(C)CO1`, the Potency is 0.935 µM (active).

The values are drawn from PubChem BioAssay AID1508635 (National Center for Advancing Translational Sciences (NCATS), 2021).
